Source: PubChem BioAssay AID720540 (National Center for Advancing Translational Sciences (NCATS), 2013)
Hit rate of the full screen: of about 1,300 compounds, about 460 (35%) were called active. Inconclusive results (about 39%) are left out. Calls come from the whole dose curve; as a rule, active = well fitted inhibition curve with a large enough effect; inconclusive = small, poorly fitted or top-dose-only effect; inactive = flat fitted curve, though single readings scatter. This is one part of the list.

Molecular target: Protein phosphatase EYA2 (Homo sapiens) (UniProt O00167)
Sequence (O00167 whole entry, looked up): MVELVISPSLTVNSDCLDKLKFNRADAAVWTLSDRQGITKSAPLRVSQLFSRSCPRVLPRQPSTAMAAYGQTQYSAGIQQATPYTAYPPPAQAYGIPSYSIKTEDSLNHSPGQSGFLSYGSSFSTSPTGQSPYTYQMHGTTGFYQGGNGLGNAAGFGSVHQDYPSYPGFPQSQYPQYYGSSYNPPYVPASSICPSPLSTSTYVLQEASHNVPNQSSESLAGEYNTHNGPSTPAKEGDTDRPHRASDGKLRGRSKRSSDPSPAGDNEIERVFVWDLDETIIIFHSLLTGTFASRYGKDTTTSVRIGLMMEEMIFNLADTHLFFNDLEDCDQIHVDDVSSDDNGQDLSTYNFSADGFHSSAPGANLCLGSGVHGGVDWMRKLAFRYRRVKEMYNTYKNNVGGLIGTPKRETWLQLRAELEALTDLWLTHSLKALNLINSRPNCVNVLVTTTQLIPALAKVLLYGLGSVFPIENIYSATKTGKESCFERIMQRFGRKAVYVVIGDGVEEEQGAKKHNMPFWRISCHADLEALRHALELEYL
Assay: qHTS for Inhibitors of the Phosphatase Activity of Eya2: Confirmatory Assay for Cherry-picked Compounds; note: nearly all actives have a fitted effect of over 65% in size
Conditions: purified EYA2 phosphatase activity, qHTS confirmation; series mostly up to 46.1 µM
Text: The Eya protein family is an essential co-activator of the Six1 transcription factor. Six1 is a developmental gene that is abnormally re-expressed in a large percentage of breast cancers. This over-expression plays a causal role in the initiation and metastatic development of breast cancers. The Eya family of protein is also found to contain a unique HAD phosphatase domain with protein tyrosine phosphatase activity which can potentially play a role in Six1-mediated breast tumorigenesis. Recently, Eya2 is found to dephosphorylate the histone variant H2AX and direct cells towards DNA repair instead of apoptosis in the event of DNA damage.
A 1536 well format, fluorescence based qHTS assay was developed and used to target the phosphatase activity of Eya2 (AID 488837). Inhibitors found against Eya2 could serve as potential therapeutic tools to inhibit Six1-mediated breast tumorigenesis and to increase the efficiency of radiation and certain chemo therapy. This assay assessed the activity of the primary screen cherry-picked compounds against Eya2. Inhibition is the desired outcome for this assay.
NIH Chemical Genomics Center [NCGC]
NIH Molecular Libraries Probe Centers Network [MLPCN]
Assay Submitter (PI): Rui Zhao, University of Colorado Denver
Eya2 enzyme and 3-O-methyl-fluorescein phosphate (OMFP) substrate working solutions were reconstituted in the buffer reagent consist of 50 mM HEPES pH 7.5, 50 mM NaCl, […], 0.05% BSA and 1 mM DTT. One and a half microliter of 0.2 uM Eya2 working solution was dispensed in a 1536 well Greiner plate (black, medium bind). Twenty-three nanoliter of test compounds and control compound EGTA was transferred to the assay plate using the Kalypsys robotic system equipped with a 1536 pin head. The plate was incubated at room temperature for 10 minutes. One and a half microliter of the 50 uM the OMFP substrate was then dispensed to the assay plate and incubated at room temperature for additional 10 min. The fluorescence signal was read using the PerkinElmer ViewLux plate reader using a 485 nm excitation and 525 nm emission filters. The data was normalized to the positive control for maximum inhibition and DMSO treated wells as negative control.
Potency is the fitted concentration of half-maximal effect.

Potency, active:
Cc1ccc(C(=O)N/C(=C\c2ccco2)C(=O)NCCCn2ccnc2)cc1 4.26 µM
CCc1nnc2c(N(C)C)nc3ccccc3n12 15.1 µM
CCOc1cc(C=NNC(=O)c2cccc(S(=O)(=O)N3CCCC3)c2)ccc1O 6.01 µM
Nc1c(N=Nc2ccc([N+](=O)[O-])cc2)c(S(=O)(=O)O)cc2cc(S(=O)(=O)O)c(/C=C/c3ccccc3)c(O)c12 7.57 µM
COc1cc(NC(=O)c2cccs2)c(OC)cc1NC(=O)CCn1nnc2ccccc21 16.9 µM
CCc1ccc(N=C2NC(=O)/C(=C/c3cc(OC)c(O)c(OC)c3)S2)cc1 19 µM
COc1cc(C(=O)Nc2scc(-c3ccc(Br)cc3)c2C(=O)O)cc(OC)c1OC 19 µM
O=C(/C=C\c1ccccc1)Oc1cccc2cccnc12 7.57 µM
Cc1ccc(NC(=O)CSc2cccc3cccnc23)c(C)c1 5.36 µM
Cc1ccccc1Nc1c(-c2ccccn2)nc2ccccn12 2.39 µM
COc1ccccc1/C=C/C(=O)Oc1cccc2cccnc12 9.53 µM
O=C(c1ccc2c(=O)n3c(nc2c1)CCCCC3)N1CCN(c2cccc(Cl)c2)CC1 16.9 µM
C1=Cc2ccccc2/C1=C\c1cc[cH-]c1.[Fe+2].c1cc[cH-]c1 10.7 µM
O=C(Oc1ccc(C(=S)N2CCOCC2)cc1)c1ccccc1[N+](=O)[O-] 13.5 µM
CCOC(=O)c1sc(NC(=O)CSc2nc(O)c(Cc3ccccc3)c(=O)[nH]2)nc1C 19 µM
CN(C)c1ccc(/C=C2\C=Cc3ccccc32)cc1[N+](=O)[O-] 6.75 µM
CCN(CC)c1ccc(/C=N/N2CCN(Cc3ccccc3Cl)CC2)cc1 7.57 µM
COc1ccc(Nc2nnc(-c3ccc(C(N)=O)cc3)c3ccccc23)cc1 4.78 µM
CC(=O)Nc1ccc(S(=O)(=O)Nc2ccc(N3CCCCC3)cc2)cc1 8.49 µM
CCN(CC)c1ccc(/C=C/c2c(C)cnc3ccc(C)cc23)cc1 8.49 µM
O=C(Oc1ccc(C(=S)N2CCOCC2)cc1)c1ccc(F)cc1 7.57 µM
CC1=NN(c2ccccc2)C(=O)/C1=C\C=C1/N(C)c2ccccc2C1(C)C 7.57 µM
COc1cc2c(cc1OC)-c1cc(Nc3ccc(F)cc3)nc(=O)n1CC2 2.39 µM
O=C(CCS(=O)(=O)c1ccc(F)cc1)Nc1nc(-c2ccccn2)cs1 13.5 µM
CCOC(=O)c1cc2c(N)c(C(=O)c3ccc(Br)cc3)sc2[nH]c1=O 1.9 µM
CCN(C)c1ccc(/C=C/c2ccnc3ccccc23)cc1 21.3 µM
COc1ccc(NC(=O)COc2cccc3c2CCN(C)C3=O)c(OC)c1 12 µM
CCOC(=O)C(C)N1C(=O)S/C(=C\c2ccc(-c3ccccc3C(=O)O)o2)C1=O (stereo not given) 19 µM
Cc1cc2oc(C(=O)N(Cc3ccc(N(C)C)cc3)CC3CCCO3)c(C)c2cc1C (stereo not given) 8.49 µM
O=C1c2cccc(Sc3ccccc3)c2C(=O)c2c(Sc3ccccc3)cccc21 3.38 µM
CCc1ccc2[nH]c3nc(SCC(=O)NCC4CCCO4)nnc3c2c1 (stereo not given) 6.01 µM
Cc1ccc(C(=O)CSc2nnc(CNc3nc(-c4ccccc4)cs3)n2C)cc1 7.57 µM
COc1ccc(C(=O)/C=C/Nc2ccc(S(=O)(=O)Nc3nc(C)cc(C)n3)cc2)cc1OC 13.5 µM
O=C(CSc1ccc(-c2ccccn2)nn1)N1CCCC1 12 µM
COc1cc(N(C)C)ccc1/C=C1\C=Cc2ccccc21 7.57 µM
COc1cc(OC)c(OC)cc1/C=C/c1nccc2ccccc12 7.57 µM
CN(C)CCNc1ccc2ncn3c4ccc(O)cc4c(=O)c1c23 3.38 µM
CN(C)S(=O)(=O)c1cccc(NC(=O)COc2ccccc2C(=O)Nc2ccccc2)c1 13.5 µM
O=S(=O)(O)c1ccc(O)c2cc(Nc3ccccc3)ccc12 7.57 µM
O=C(CSc1nc2ccccc2n1CCc1ccccc1)c1ccc(O)c(O)c1 13.5 µM
NNC(=O)c1nc[nH]c1C(=O)Nc1ccccn1 8.49 µM
COc1ccccc1N1CCN(/N=C/C=C\c2ccccc2[N+](=O)[O-])CC1 15.1 µM
O=C(NCc1ccccc1)c1ccc2nc(-c3ccco3)c(-c3ccco3)nc2c1 8.49 µM
CCCOc1ccc(C2C3=C(Nc4nc(N)[nH]c(=O)c42)c2ccccc2C3=O)cc1 (stereo not given) 3.38 µM
CCOC(=O)C1CCCN(C2=C(NS(=O)(=O)c3ccc(Br)cc3)C(=O)c3ccccc3C2=O)C1 (stereo not given) 9.53 µM
N#Cc1c(N)n(-c2ccc(C(=O)O)cc2)c2nc3ccccc3nc12 16.9 µM
O=c1cc(CSc2ccc(Cl)cc2)nc(-c2ccccn2)[nH]1 2.13 µM
COc1ccc(C(CCNCc2ccc(N(C)C)cc2)C(C)C)cc1 (stereo not given) 8.49 µM
COc1cc(OC)c(NC(=O)CN(C)S(=O)(=O)c2ccc(-c3ccc(=O)[nH]n3)s2)cc1Cl 4.26 µM
COc1cc(C=NO)nc(-c2ccccn2)c1 1.2 µM
CN(C1=C(N2CCCCC2)C(=O)c2ccccc2C1=O)c1ccccc1 1.2 µM
CC(=O)Oc1cccc(C(=O)Nc2cccc(C(=O)Nc3ccccc3C(=O)O)c2)c1 15.1 µM
Cc1ccc2c(/C=C/c3ccc(N(C)C)cc3)c(C)cnc2c1 8.49 µM
O=C(O)c1ccc2nc(-c3ccco3)c(-c3ccco3)nc2c1 8.49 µM
C1=Cc2ccccc2/C1=C\c1cc2c3c(c1)CCCN3CCC2 7.57 µM
O=C(c1cccc(S(=O)(=O)Nc2ccccc2Cl)c1)N1CCN(c2ccccc2O)CC1 19 µM
CC(=O)N1CCN(/[N+]([O-])=N/Oc2ccc([N+](=O)[O-])cc2[N+](=O)[O-])CC1 19 µM
COc1ccc(C(=O)Nc2ccc3nc(C)sc3c2)cc1S(=O)(=O)N1CCOCC1 16.9 µM
CC(=O)c1ccc(OC(=O)/C=C/c2ccccc2)cc1 4.26 µM
COc1cc(N=c2oc3c(C)ncc(CO)c3cc2C(N)=O)cc(OC)c1OC 6.75 µM
Cc1cccc(N2CC(C(=O)OCC(=O)c3ccc(OC(=O)c4cccs4)cc3)CC2=O)c1C (stereo not given) 9.53 µM
NC(=O)c1ccc(-c2nnc(Nc3ccc(S(N)(=O)=O)cc3)c3ccccc23)cc1 13.5 µM

Potency, inactive:
COc1ccc(C(=O)C2CCCN(C(=O)c3cccc(N(C)C)c3)C2)cc1OC (stereo not given)
COc1cc(/C=C2\SC(=S)N(CCC(=O)Nc3cccc(O)c3)C2=O)cc(OC)c1OC
COc1cc(C(C(=O)NC2CCCCC2)N(C(=O)Cc2c[nH]c3ccccc23)c2ccc(C)cc2)cc(OC)c1OC (stereo not given)
COc1ccc(NC(=O)c2ccc(COc3ccccc3)o2)c(OC)c1
COCCNC(=O)CCC(=O)NNc1nc2ccccc2c2nc(-c3ccccc3)nn12
CC(=O)Oc1ccc(N2C(=O)c3cccc4c([N+](=O)[O-])ccc(c34)C2=O)cc1
O=C(O)c1c(C(=O)N2N=C3/C(=C/c4ccccc4)CCCC3C2c2ccccc2)cccc1[N+](=O)[O-] (stereo not given)
CCOC(=O)C1=C(N)Oc2c(oc(CO)cc2=O)C1c1ccc(Cl)cc1 (stereo not given)
Cc1ccc(C(=O)ON=C2CCN(c3ccc([N+](=O)[O-])cc3)CC2)cc1
COc1ccc(C(=O)Nc2cc(OC)c(NC(=O)Nc3ccccc3)cc2OC)cc1
Cc1ccc(S(=O)(=O)Nc2c(C)n(C)n(-c3ccccc3)c2=O)cc1C(=O)OC(C)C(=O)N(C)c1ccccc1 (stereo not given)
O=C(O)c1c2c(nc3ccc(S(=O)(=O)N4CCC(C(=O)NC5CCCC5)CC4)cc13)CCCCC2
Cc1nn(-c2ccccc2)c2c1C(c1cccnc1)N1C=C(S(=O)(=O)N3CCCCC3)C=CC1=N2 (stereo not given)
O=C(Nc1ccc(-c2nc3cccnc3s2)cc1)C1CCCO1 (stereo not given)
CS(=O)(=O)c1ccc2nc(NC(=O)c3ccccc3Cl)sc2c1
Cn1cc(SCC(=O)Nc2ccc3c(c2)OCCO3)c2ccccc21
Cc1cccc(S(=O)(=O)C(C#N)c2nc3ccccc3nc2N2CCOCC2)c1 (stereo not given)
CSc1cccc(NC(=O)CCCOc2cc(=O)n(C)c3ccccc23)c1
CCc1ccc(NC(=O)COC(=O)c2ccccc2OCC(=O)N(C)C)cc1
COC(=O)c1sc2cc(C(F)(F)F)cnc2c1-c1cccnc1
COc1ccc(CN(CCN(C)C)c2ccccn2)cc1
Cc1nc(COC(=O)c2c(C)nn(-c3ccccc3)c2C)cs1
O=C(Nc1nc2ccc(F)cc2s1)C1=NN(c2ccccc2)C(=O)CC1
COc1ccc(C(=O)CC(=O)Nc2ccc([N+](=O)[O-])cc2)cc1
Cc1cc(=O)n2nc(N3CCCC(C(=O)Nc4ccc(C)c(C)c4)C3)sc2n1 (stereo not given)
COc1ccc(CCNC(=O)C(=O)NCc2cccs2)cc1OC
Cc1cc(C)c2nc(SCC(=O)N(C)C3CCS(=O)(=O)C3)cc(C)c2c1 (stereo not given)
Cc1cccc(-n2c(O)c(C=Nc3ccccc3)c3ccccc3c2=O)n1
CCCC[C@@]1(C2CCCC2)Cc2cc(OCC(=O)O)c(Cl)c(Cl)c2C1=O
Cc1cc(=O)n2[nH]c(Nc3cccc(Cl)c3)nc2n1
NC(N)=Nc1nc2cc([N+](=O)[O-])ccc2o1
COc1ccccc1NC(=O)c1ccc(NC(=O)Cc2n[nH]c(=O)c3ccccc23)cc1
S=C(NC1CC1)NC1CCCc2ccccc21 (stereo not given)
